Experimental data reported in PubChem BioAssay (Tox21).
Where “and” joins values, the source holds several entries; their conditions need not be identical. Identical values can stand only once. Records with an inconclusive call do not appear. More than one record can exist for a structure, and the calls need not agree. Calls of active or inactive are those of the source. Calls come from the whole dose curve; as a rule, active = well fitted cell-killing curve with a large enough effect in the repeat runs; inconclusive = weak or mixed curves, or effect the other way; inactive = no such curve, though single readings can be large or run the other way.
% is set by controls: 0 for no effect and ±100 for the full control effect; potency is the fitted concentration of half-maximal effect.

Test: qHTS assay to identify small molecule antagonists of the thyroid receptor (TR) signaling pathway - cell viability counter screen (AID 743064); note: nearly all actives have a fitted effect of over 50% in size
Details: GH3.TRE-Luc viability, CellTiter-Fluor, 24 h; series mostly up to 70.3 µM; activity change, negative = cytotoxic: at the top concentration
Source text: National Center for Advancing Translational Sciences [NCATS]
NIH Chemical Genomics Center [NCGC]
U.S. Environmental Protection Agency [EPA]
National Institutes of Environmental Health Sciences [NIEHS]
National Toxicology Program [NTP]
U.S. Food and Drug Administration [FDA]
Thyroid receptor (TR), a nuclear hormone receptor, plays an important role in development, proliferation, differentiation, metabolism, brain function, and cardiovascular system. […] To profile the Tox21 10K compound library in TR signaling, a cell-based GH3-TRE-Luc assay (GH3.TRE-Luc cell line, developed by the laboratory of Dr. Albertinka J. Murk, Wageningen University) was used to measure the inhibition of TR. GH3 (rat pituitary tumor) cells stably expressing a TR activity sensor consisting of two TR response elements and a luciferase reporter gene. The cytotoxicity of the Tox21 compound library against the GH3.TRE-Luc cell line was tested in parallel by measuring the cell viability using CellTiter-Fluor assay (Promega, Madison, WI) in the same wells.
Tox21 Assay Protocol Summary:
GH3.TRE-Luc cells were dispensed at 1500 cells/4 uL/well into 1536-well white solid bottom plates using a Multidrop Combi dispenser (Thermo Fisher Scientific Inc., Waltham, MA). After the assay plates were incubated at 37 C for 4 hours, 23 nL of library compound or DMSO controls was transferred to the assay plates by a pintool station (Kalypsys, San Diego, CA), followed by addition of 1 ul of T3 (1 nM, final concentration in the wells) to stimulate TR transactivation. The assay plates were incubated at 37 C for 23.5 h, and then 1 uL of CellTiter-Fluor reagent (Promega, Madision, WI) of measuring cytotoxicity was added to each well using a Bioraptr Flying Reagent Dispenser (FRD) workstation (Beckman Coulter, Indianapolis, IN, USA). The plates were incubated at 37C and 5% CO2 for additional 30 min, and fluorescence intensity was measured by a ViewLux plate reader (PerkinElmer, Shelton, CT).
For CCC(C)(C)OC, the “activity change, negative = cytotoxic” value was 7.46% (inactive). For C=C(C)[C@@H]1CCC2=CCC[C@@H](C)[C@]2(C)C1, the “activity change, negative = cytotoxic” value was -4.89% (inactive). For Cc1ccc2c(Br)cc(Br)c(O)c2n1, the Potency was 26.6 µM (active). For CC(=O)c1ccc([N+](=O)[O-])cc1, the “activity change, negative = cytotoxic” value was -4.48% (inactive). For C=COCC(C)C, the “activity change, negative = cytotoxic” value was 12.1% [at 95 µM] (inactive). For CN1C[C@H](C(=O)N[C@]2(C)O[C@@]3(O)[C@@H]4CCCN4C(=O)[C@H](Cc4ccccc4)N3C2=O)C[C@@H]2c3cccc4[nH]cc(c34)C[C@H]21, the Potency was 21.1 µM (active). With Brc1cc(Br)c(Oc2cc(Br)c(Br)cc2Br)cc1Br the “activity change, negative = cytotoxic” value was -9.24% (inactive). In the case of O=C1c2ccccc2C(=O)C1c1ccc(Br)cc1, the “activity change, negative = cytotoxic” value is reported as -1.4% (inactive). In the case of CC(=O)[C@H]1[C@H](C#N)C[C@H]2[C@@H]3CC=C4C[C@@H](O)CC[C@]4(C)[C@H]3CC[C@@]21C, the “activity change, negative = cytotoxic” value is reported as -2.64% (inactive). For O=C1c2ccccc2C(=O)C1c1nc2ccccc2c(Br)c1O, the “activity change, negative = cytotoxic” value was -1.06% (inactive). With CN1C(=O)N(c2ccccc2Br)Cc2cnc(Nc3ccc4c(c3)OCC(CO)O4)nc21 (stereo not given) the Potency was 54.5 µM (active). With CC1=C(Br)C(=O)C(Br)=C/C1=C(/c1ccccc1S(=O)(=O)O)c1cc(Br)c(O)c(Br)c1C the Potency was 46.6 µM (active). With COc1ncnc(NS(=O)(=O)c2ccc(N)cc2)c1OC the “activity change, negative = cytotoxic” value was 1.17% (inactive). With CCOC(=O)c1ccc(C#Cc2ccc3c(c2)C(C)(C)CCS3)nc1 the “activity change, negative = cytotoxic” value was -5.18% (inactive). With COC(=O)CCS the “activity change, negative = cytotoxic” value was 4.97% (inactive). For Cc1ccccc1N=C(N)Nc1ccccc1C, the “activity change, negative = cytotoxic” value was -21.3% (inactive). With CCCCCC[C@@H](O)C/C=C\CCCCCCCC(=O)OCC(O)CO (stereo not given in full) the “activity change, negative = cytotoxic” value was 4.76% (inactive). In the case of C[C@@H](O)[C@H]1C(=O)N2C(C(=O)O)=C([C@H]3CCCO3)S[C@H]12, the “activity change, negative = cytotoxic” value is reported as 14.5% (inactive). With C=Cc1ccc(S(=O)(=O)O)cc1 the Potency was “inactive and 9.69 µM (active)”. For CC(C)(C)C(=O)C(=O)O, the “activity change, negative = cytotoxic” value was -0.268% (inactive). In the case of CC(C)C(O)(c1ccc(OC(F)(F)F)cc1)c1cncnc1 (stereo not given), the “activity change, negative = cytotoxic” value is reported as -21.1% (inactive). For CC1=Nc2ccc3ccccc3c2C1(C)C, the “activity change, negative = cytotoxic” value was 0.72% (inactive). For CC(C)=CCC1C(=O)N(c2ccccc2)N(c2ccccc2)C1=O, the “activity change, negative = cytotoxic” value was -46.7% (inactive). With CCCCCCCCCCC(=O)O the “activity change, negative = cytotoxic” value was -0.983% [at 95 µM] (inactive). With CCCC(=O)C(=O)O the “activity change, negative = cytotoxic” value was -0.352% (inactive). In the case of CC(C)C[C@H](NC(=O)[C@H](CCc1ccccc1)NC(=O)CN1CCOCC1)C(=O)N[C@@H](Cc1ccccc1)C(=O)N[C@@H](CC(C)C)C(=O)[C@@]1(C)CO1, the Potency is reported as 0.0422 µM (active). For O=C(/C=C/c1ccc(O)c(O)c1)O[C@@H]1C[C@@](OC(=O)/C=C/c2ccc(O)c(O)c2)(C(=O)O)C[C@@H](O)[C@@H]1O, the “activity change, negative = cytotoxic” value was -20.9% (inactive). For Clc1cc(Cl)nc(Cl)n1, the “activity change, negative = cytotoxic” value was 11.3% [at 95 µM] (inactive). For CCCCCC[C@@H](O)C/C=C\CCCCCCCC(=O)O, the Potency was “inactive”. In the case of O=Cc1c2ccccc2c(Cl)c2ccccc12, the “activity change, negative = cytotoxic” value is reported as 3.21% (inactive). In the case of CC[C@]1(O)C[C@H]2CN(CCc3c([nH]c4ccccc34)[C@@](C(=O)OC)(c3cc4c(cc3OC)N(C=O)[C@H]3[C@@](O)(C(=O)OC)[C@H](OC(C)=O)[C@]5(CC)C=CCN6CC[C@]43[C@@H]65)C2)C1, the Potency is reported as 0.106 µM (active). For O=[N+]([O-])c1ccc(O/N=C/c2cc(Br)c(O)c(Br)c2)c([N+](=O)[O-])c1, the Potency was 10.8 µM (active). With Clc1ccc(Nc2nnc(Cc3ccncc3)c3ccccc23)cc1 the Potency was “inactive”. In the case of O=C(OCC(O)CO)c1ccccc1Nc1ccnc2cc(Cl)ccc12 (stereo not given), the “activity change, negative = cytotoxic” value is reported as -16.1% [at 32.5 µM] (inactive). For CCC(C)COC(C)=O (stereo not given), the “activity change, negative = cytotoxic” value was -3.7% (inactive). In the case of CN(C)CCC=C1c2ccccc2C=Cc2ccccc21, the Potency is reported as 15 µM (active). For Brc1cc2ccccc2c2ccccc12, the “activity change, negative = cytotoxic” value was 0.37% [at 95 µM] (inactive). With NNC(=O)CP(=O)(c1ccccc1)c1ccccc1 the “activity change, negative = cytotoxic” value was 20% (inactive). For CC=C(Cl)Cl, the “activity change, negative = cytotoxic” value was -4.26% (inactive). In the case of C=C1CCC2CC1C2(C)C (stereo not given), the “activity change, negative = cytotoxic” value is reported as -1.94% (inactive).
